# Test results published in PubChem BioAssay (NCI).
# Compounds without any hit were thinned out: in the full panel of roughly 79,000, 15% have a hit. Unmarked numbers belong to inactive results. Calls of active or inactive are those of the source. Cut-off read from the data, not from the text of the source: active = growth inhibition above about 70%; inactive = the rest.
# Legend:
# [1] = NCI Yeast Anticancer Drug Screen. Data for the rad52 strain (AID 147);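 note: 0% = growth of vehicle-treated control cultures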; details: S. cerevisiae rad52 mutant growth inhibition, hits give high values
# Procedure, shortened: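 Yeast strain carrying a DNA damage repair alteration was exposed to test compounds. Growth inhibition was measured relative to vehicle-treated controls.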
# [2] = NCI Yeast Anticancer Drug Screen. Data for the wt1 strain (AID 149);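 note: 0% = growth of vehicle-treated wt1 cultures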; details: S. cerevisiae wt1 strain (SPY 50644) growth inhibition, hits give high values
# Procedure, shortened: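 Compounds are added to wt1 yeast cultures. Growth is then measured. Inhibition is expressed relative to vehicle-treated controls.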
# [3] = NCI Yeast Anticancer Drug Screen. Data for the rad50EPP+ strain (AID 151);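 note: 0% = growth of vehicle-treated control cultures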; details: S. cerevisiae rad50 mutant strain, hits give high values
# Procedure, shortened: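 Yeast strain carrying rad50 alteration (rad50EPP+) exposed to compounds; growth inhibition measured relative to vehicle-treated controls.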
# [4] = NCI Yeast Anticancer Drug Screen. Data for the rad50 strain (AID 155);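 note: 0% = growth of vehicle-only cultures of the same strain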; details: S. cerevisiae rad50 strain growth inhibition, hits give high values
# Procedure, shortened: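 Inhibition values express reduced yeast growth in compound-treated cultures relative to vehicle-treated controls.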
# [5] = NCI Yeast Anticancer Drug Screen. Data for the mec2-1 strain (AID 157); details: S. cerevisiae mec2-1 strain, hits give high values
# Procedure, shortened: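 mec2-1 yeast strain, carrying an alteration in DNA damage repair or cell cycle control, was exposed to compounds; growth inhibition was measured relative to vehicle-treated controls.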
# [6] = NCI Yeast Anticancer Drug Screen. Data for the rad14 strain (AID 159);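 note: 0% = growth of vehicle-treated control cultures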; details: S. cerevisiae rad14 strain growth inhibition, hits give high values
# Procedure, shortened: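 A mutant yeast strain defective in DNA damage repair is treated with compound; inhibition of its growth is scored against untreated, vehicle-exposed cultures.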
# [7] = NCI Yeast Anticancer Drug Screen. Data for the sgs1 mgt1 strain (AID 161);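 note: 0% = growth of cultures given vehicle only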; details: S. cerevisiae sgs1 mgt1 strain, hits give high values
# Procedure, shortened: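 Percent growth inhibition was derived by comparing compound-exposed mutant yeast with vehicle-exposed cultures. The strain carries alterations in DNA damage repair.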
# [8] = NCI Yeast Anticancer Drug Screen. Data for the CLN2oe strain (AID 163);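 note: 0% = growth of vehicle-only control cultures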; details: S. cerevisiae CLN2oe strain, hits give high values
# Procedure, shortened: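 Yeast cells carrying a defined cell-cycle control alteration were exposed to test compounds. Growth inhibition was scored against vehicle-treated control cultures.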
# [9] = NCI Yeast Anticancer Drug Screen. Data for the cln2 rad14 strain (AID 165);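 note: 0% = growth equal to vehicle treated cultures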; details: S. cerevisiae cln2 rad14 strain, hits give high values
# Procedure, shortened: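 Yeast carrying cln2 and rad14 alterations (cell cycle control and DNA damage repair) were exposed to compounds. Growth inhibition was measured against vehicle-treated controls.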
# [10] = NCI Yeast Anticancer Drug Screen. Data for the bub3 strain (AID 167); details: S. cerevisiae bub3 mutant strain, hits give high values
# Procedure, shortened: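 Steps: expose the mutant yeast strain to compound; grow alongside vehicle-treated cultures; measure growth; express inhibition against the vehicle cultures.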
# [11] = NCI Yeast Anticancer Drug Screen. Data for the wt2 strain (AID 169);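 note: 0% = growth of vehicle-treated yeast cultures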; details: S. cerevisiae wt2 strain growth inhibition, hits give high values
# Procedure, shortened: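 Yeast cells were exposed to test compounds, and growth inhibition was measured relative to vehicle-treated controls.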
# [12] = NCI Yeast Anticancer Drug Screen. Data for the mlh1 strain (AID 171);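 note: 0% = growth of vehicle-treated control cultures of the same strain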; details: S. cerevisiae mlh1 strain growth inhibition, hits give high values
# Procedure, shortened: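 Yeast carrying a defined genetic alteration in DNA damage repair or cell cycle control were exposed to test compounds. Growth inhibition was measured relative to vehicle-treated controls.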
# [13] = NCI Yeast Anticancer Drug Screen. Data for the sgs1 strain (AID 173);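 note: 0% = growth of vehicle-only control cultures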; details: S. cerevisiae sgs1 mutant, hits give high values
# Procedure, shortened: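 Yeast mutant strains carrying defined defects in DNA damage repair or cell cycle control were exposed to test compounds. Growth inhibition was scored against vehicle-treated controls.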
# [14] = NCI Yeast Anticancer Drug Screen. Data for the mlh1 rad18 strain (AID 175); details: S. cerevisiae mlh1 rad18 strain growth inhibition, hits give high values
# Procedure, shortened: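 Growth inhibition of the yeast strain was measured after compound exposure and expressed relative to vehicle-treated controls. The strain carries defined defects in DNA damage repair.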
# [15] = NCI Yeast Anticancer Drug Screen. Data for the rad18 strain (AID 177); details: S. cerevisiae rad18 mutant growth inhibition, hits give high values
# Procedure, shortened: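 Yeast carrying a defined DNA damage repair alteration were exposed to compounds. Growth inhibition was expressed relative to vehicle-treated controls.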
# [16] = at 5.0 µM (retest, dose inferred, filed as 0.5)
# [17] = at 50.0 µM (retest, dose inferred, filed as 5.0)
smiles,measurement,setting,value
COc1ccc(/C=C(\NC(=O)c2ccccc2)C(=O)NN(C)c2ccnc3cc(Cl)ccc23)cc1OC,growth inhibition,[1]; at 1.2 µM,3%
same,growth inhibition,[1]; at 3.7 µM,1%
same,growth inhibition,[1]; at 11.0 µM,12%
same,growth inhibition,[1]; at 33.0 µM,5%
same,growth inhibition,[1]; at 100.0 µM,27%
same,growth inhibition,[2]; at 1.2 µM,-41%
same,growth inhibition,[2]; at 3.7 µM,0%
same,growth inhibition,[2]; at 11.0 µM,3%
same,growth inhibition,[2]; at 33.0 µM,11%
same,growth inhibition,[2]; at 100.0 µM,15%
same,growth inhibition,[3]; at 1.2 µM,4%
same,growth inhibition,[3]; at 3.7 µM,20%
same,growth inhibition,[3]; at 11.0 µM,78% (active)
same,growth inhibition,[3]; at 33.0 µM,90% (active)
same,growth inhibition,[3]; at 100.0 µM,78% (active)
same,growth inhibition,[4]; at 1.2 µM,-1%
same,growth inhibition,[4]; at 3.7 µM,7%
same,growth inhibition,[4]; [16],0%
same,growth inhibition,[4]; at 11.0 µM,19%
same,growth inhibition,[4]; at 33.0 µM,30%
same,growth inhibition,[4]; [17],30%
same,growth inhibition,[4]; at 50.0 µM,86.5% (active)
same,growth inhibition,[4]; at 100.0 µM,36%
same,growth inhibition,[5]; at 1.2 µM,-2%
same,growth inhibition,[5]; at 3.7 µM,-3%
same,growth inhibition,[5]; [16],-12%
same,growth inhibition,[5]; at 11.0 µM,0%
same,growth inhibition,[5]; at 33.0 µM,11%
same,growth inhibition,[5]; [17],-14%
same,growth inhibition,[5]; at 50.0 µM,28.6%
same,growth inhibition,[5]; at 100.0 µM,10%
same,growth inhibition,[6]; at 1.2 µM,2%
same,growth inhibition,[6]; at 3.7 µM,5%
same,growth inhibition,[6]; at 11.0 µM,8%
same,growth inhibition,[6]; at 33.0 µM,8%
same,growth inhibition,[6]; at 100.0 µM,6%
same,growth inhibition,[7]; [16],-6%
same,growth inhibition,[7]; [17],-6%
same,growth inhibition,[7]; at 50.0 µM,73.1% (active)
same,growth inhibition,[8]; at 1.2 µM,-2%
same,growth inhibition,[8]; at 3.7 µM,6%
same,growth inhibition,[8]; at 11.0 µM,38%
same,growth inhibition,[8]; at 33.0 µM,48%
same,growth inhibition,[8]; at 100.0 µM,58%
same,growth inhibition,[9]; [16],28%
same,growth inhibition,[9]; [17],5%
same,growth inhibition,[9]; at 50.0 µM,55.4%
same,growth inhibition,[10]; at 1.2 µM,-4%
same,growth inhibition,[10]; at 3.7 µM,-4%
same,growth inhibition,[10]; [16],9%
same,growth inhibition,[10]; at 11.0 µM,22%
same,growth inhibition,[10]; at 33.0 µM,32%
same,growth inhibition,[10]; [17],49%
same,growth inhibition,[10]; at 50.0 µM,90.2% (active)
same,growth inhibition,[10]; at 100.0 µM,50%
same,growth inhibition,[11]; at 1.2 µM,-1%
same,growth inhibition,[11]; at 3.7 µM,4%
same,growth inhibition,[11]; at 11.0 µM,31%
same,growth inhibition,[11]; at 33.0 µM,36%
same,growth inhibition,[11]; at 100.0 µM,27%
same,growth inhibition,[12]; at 1.2 µM,-2%
same,growth inhibition,[12]; at 3.7 µM,1%
same,growth inhibition,[12]; at 11.0 µM,6%
same,growth inhibition,[12]; at 33.0 µM,15%
same,growth inhibition,[12]; at 100.0 µM,25%
same,growth inhibition,[13]; at 1.2 µM,0%
same,growth inhibition,[13]; at 3.7 µM,3%
same,growth inhibition,[13]; at 11.0 µM,7%
same,growth inhibition,[13]; at 33.0 µM,21%
same,growth inhibition,[13]; at 100.0 µM,31%
same,growth inhibition,[14]; [16],0%
same,growth inhibition,[14]; [17],1%
same,growth inhibition,[14]; at 50.0 µM,87.1% (active)
same,growth inhibition,[15]; at 1.2 µM,2%
same,growth inhibition,[15]; at 3.7 µM,5%
same,growth inhibition,[15]; at 11.0 µM,11%
same,growth inhibition,[15]; at 33.0 µM,41%
same,growth inhibition,[15]; at 100.0 µM,50%
Nc1nc(N)c2c(n1)CCC(S(=O)(=O)c1ccc3ccccc3c1)C2 (stereo unspecified),growth inhibition,[1]; at 1.2 µM,26%
same,growth inhibition,[1]; at 3.7 µM,44%
same,growth inhibition,[1]; at 11.0 µM,54%
same,growth inhibition,[1]; at 33.0 µM,62%
same,growth inhibition,[1]; at 100.0 µM,65%
same,growth inhibition,[2]; at 1.2 µM,-2%
same,growth inhibition,[2]; at 3.7 µM,14%
same,growth inhibition,[2]; at 11.0 µM,12%
same,growth inhibition,[2]; at 33.0 µM,19%
same,growth inhibition,[2]; at 100.0 µM,15%
same,growth inhibition,[3]; at 1.2 µM,23%
same,growth inhibition,[3]; at 3.7 µM,35%
same,growth inhibition,[3]; at 11.0 µM,39%
same,growth inhibition,[3]; at 33.0 µM,40%
same,growth inhibition,[3]; at 100.0 µM,40%
same,growth inhibition,[4]; at 1.2 µM,-3%
same,growth inhibition,[4]; at 3.7 µM,13%
same,growth inhibition,[4]; [16],56%
same,growth inhibition,[4]; at 11.0 µM,32%
same,growth inhibition,[4]; at 33.0 µM,45%
same,growth inhibition,[4]; [17],72% (active)
same,growth inhibition,[4]; at 50.0 µM,49.2%
same,growth inhibition,[4]; at 100.0 µM,54%
same,growth inhibition,[5]; at 1.2 µM,14%
same,growth inhibition,[5]; at 3.7 µM,46%
same,growth inhibition,[5]; [16],83% (active)
same,growth inhibition,[5]; at 11.0 µM,65%
same,growth inhibition,[5]; at 33.0 µM,80% (active)
same,growth inhibition,[5]; [17],91% (active)
same,growth inhibition,[5]; at 50.0 µM,84.9% (active)
same,growth inhibition,[5]; at 100.0 µM,80% (active)
same,growth inhibition,[6]; at 1.2 µM,-2%
same,growth inhibition,[6]; at 3.7 µM,-6%
same,growth inhibition,[6]; at 11.0 µM,-11%
same,growth inhibition,[6]; at 33.0 µM,-8%
same,growth inhibition,[6]; at 100.0 µM,-4%
same,growth inhibition,[7]; [16],49%
same,growth inhibition,[7]; [17],60%
same,growth inhibition,[7]; at 50.0 µM,36%
same,growth inhibition,[8]; at 1.2 µM,-3%
same,growth inhibition,[8]; at 3.7 µM,6%
same,growth inhibition,[8]; at 11.0 µM,0%
same,growth inhibition,[8]; at 33.0 µM,8%
same,growth inhibition,[8]; at 100.0 µM,6%
same,growth inhibition,[9]; [16],5%
same,growth inhibition,[9]; [17],7%
same,growth inhibition,[9]; at 50.0 µM,6.95%
same,growth inhibition,[10]; at 1.2 µM,-41%
same,growth inhibition,[10]; at 3.7 µM,-27%
same,growth inhibition,[10]; [16],32%
same,growth inhibition,[10]; at 11.0 µM,-27%
same,growth inhibition,[10]; at 33.0 µM,3%
same,growth inhibition,[10]; [17],30%
same,growth inhibition,[10]; at 50.0 µM,-7.8%
same,growth inhibition,[10]; at 100.0 µM,2%
same,growth inhibition,[11]; at 1.2 µM,-35%
same,growth inhibition,[11]; at 3.7 µM,-8%
same,growth inhibition,[11]; at 11.0 µM,1%
same,growth inhibition,[11]; at 33.0 µM,5%
same,growth inhibition,[11]; at 100.0 µM,23%
same,growth inhibition,[12]; at 1.2 µM,-5%
same,growth inhibition,[12]; at 3.7 µM,3%
same,growth inhibition,[12]; at 11.0 µM,8%
same,growth inhibition,[12]; at 33.0 µM,10%
same,growth inhibition,[12]; at 100.0 µM,9%
same,growth inhibition,[13]; at 1.2 µM,16%
same,growth inhibition,[13]; at 3.7 µM,45%
same,growth inhibition,[13]; at 11.0 µM,55%
same,growth inhibition,[13]; at 33.0 µM,56%
same,growth inhibition,[13]; at 100.0 µM,44%
same,growth inhibition,[14]; [16],48%
same,growth inhibition,[14]; [17],54%
same,growth inhibition,[14]; at 50.0 µM,13.6%
same,growth inhibition,[15]; at 1.2 µM,7%
same,growth inhibition,[15]; at 3.7 µM,1%
same,growth inhibition,[15]; at 11.0 µM,8%
same,growth inhibition,[15]; at 33.0 µM,20%
same,growth inhibition,[15]; at 100.0 µM,22%
